An excerpt weighted towards active compounds, which were near 1.5% of everything screened.
Eya2 inh – inhibitors of human Eya2 phosphatase activity; O00167; recombinant Eya2, OMFP fluorescence dephosphorylation (OMFP is methylfluorescein phosphate); Potency, µM (series often up to 76.9 µM), for inactives: at the highest dose activity, negative = inhibition, most hits filed as inhibitors; hit rate 0.006% among 330,000; also: potency is read from the fitted curve at half-maximal effect
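Eya2 (0.2 uM) preincubated 10 min at ambient with compound, then OMFP substrate added at 50 uM; 10 min reaction in 50 mM HEPES pH 7.5, 50 mM NaCl, 5 uM MgCl2, 0.05% BSA, 1 mM DTT. Fluorescence read at Ex 485/Em 525 nm.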
TrxR1 substrate – substrates of rat thioredoxin reductase 1. O89049. purified TrxR1 substrate turnover, NADPH consumption readout. Potency, µM (titrated, usually from 114 µM), for the others: at the top dose activity change, negative = substrate turnover. hit rate 0.01% among 390,000. AID 588456; also: potency is read from the fitted curve at half-maximal effect; nearly all actives have a fitted effect of over 50% in size
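Rat TrxR1, dispensed at 90 nM, was prereduced with 400 uM NADPH (final) for 5 min at ~22 deg C, then incubated with compound 15 min before 400 uM selenite. A first-read NADPH fluorescence drop versus no-compound background flagged substrates.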
mIDH1 inhibitor – human IDH1 R132H inhibition | O75874 | IDH1-R132H enzyme, NADPH consumption, diaphorase/resazurin fluorescence | Potency, µM (series often up to 76.6 µM), for inactives: top-dose activity change, negative = inhibition, actives largely listed as inhibitors | hit rate 0.093% among 390,000 | AID 602179; also: potency is read from the fitted curve at half-maximal effect; nearly all actives have a fitted effect of over 65% in size
Target sequence (O75874 whole entry R132H, stated change not applied): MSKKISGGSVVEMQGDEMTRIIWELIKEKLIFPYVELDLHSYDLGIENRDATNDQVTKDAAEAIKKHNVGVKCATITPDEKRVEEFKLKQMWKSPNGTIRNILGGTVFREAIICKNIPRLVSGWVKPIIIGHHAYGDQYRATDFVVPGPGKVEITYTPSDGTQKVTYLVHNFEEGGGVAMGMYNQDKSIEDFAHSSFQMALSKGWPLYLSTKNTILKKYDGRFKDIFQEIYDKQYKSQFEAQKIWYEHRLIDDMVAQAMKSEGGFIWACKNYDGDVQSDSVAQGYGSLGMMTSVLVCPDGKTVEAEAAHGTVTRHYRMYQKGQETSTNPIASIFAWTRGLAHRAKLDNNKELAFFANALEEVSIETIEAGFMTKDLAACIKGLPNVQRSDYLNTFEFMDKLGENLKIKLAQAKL
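IDH1-R132H (0.5 ug/mL dispensed) in pH 7.5 Tris buffer was preincubated 30 min with compound, then given a substrate mix of 0.016 mM NADPH and 2 mM alpha-KG for 80 min at room temperature; remaining NADPH was read by diaphorase/resazurin fluorescence.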
TrxR1 inh – blocks rat thioredoxin reductase 1. O89049. recombinant rTrxR1, NADPH fluorescence consumption, selenite substrate. hit rate 1% among 390,000. Potency, µM (doses to about 114 µM), for inactives: top-dose activity change, negative = inhibition, most hits filed as inhibitors; also: potency is read from the fitted curve at half-maximal effect; nearly all actives have a fitted effect of over 65% in size
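Rat TrxR1 (90 nM in the dispensed reagent) was pre-reduced with 400 uM NADPH for 5 min at room temperature, then incubated with compound for 15 min. After 400 uM selenite was added, NADPH fluorescence (Ex 340/Em 450 nm) was followed for 8 min.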
Coupling enz – counter-screen for Giardia aldolase inhibitors: coupling enzyme system; coupling enzyme system counterscreen, AmpLite Red fluorescence; activity change, negative = inhibition, % at 58.2 µM, hits read low; hit rate 0.67% among 290,000; AID 2472; in the data active = activity change below about -30%
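Activity here indicates interference with the coupling reaction, not aldolase inhibition. Compounds at 57.5 uM final met coupling enzymes for 10 min at RT; substrate and AmpLite Red detection followed, with a 525/598 nm fluorescence read after 20 min.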
The depositor's hits bear a star; ? = inconclusive; · = not tested or not shown; ! = a repeat was not active; [ ] = another dose, or the depositor's remark. Unless noted, calls follow the shape of the dose curve; as a rule, active = well fitted curve in the direction sought with a large enough effect; inconclusive = small, poorly fitted or top-dose-only effect, or another doubt; inactive = no such curve, though single readings can be large; an effect the other way counts as inactive or inconclusive. % is scaled to controls: 0 for no effect and ±100 for the full control effect.

SMILES	Eya2 inh	TrxR1 substrate	mIDH1 inhibitor	TrxR1 inh	Coupling enz
COc1cc2c(cc1OC)/C(=C/c1ccc(N(C)C)cc1)C=C2	·	-10.5%	·	-13.7%	·
O=[N+]([O-])c1ccc(C=C2c3ccccc3-c3ccccc32)cc1	·	4.0%	·	4.7%	·
O=C(CCl)Nc1cc(-c2ccccc2)nn1-c1ccccc1	25.2%	1.6%	7.6%	22.4µM*	0.9
O=C1c2cccnc2-c2ncccc21	3.5%	13.1%[57.1 µM]	6.2%	3.9%[57.1 µM]	-0.6
Cc1ccc(NC(=O)c2noc3c2CCC3)cc1C	-16.1%	13.0%	10.9%	50.1µM*	0.2
Nc1cc(-c2ccncc2)c[nH]c1=O	-6.1%	?	6.4%	?	-73.1*
Cc1ccc(/C(C#N)=C\c2ccc(N3CCOCC3)o2)cc1	-6.9%	-1.6%	1.8%	2.24µM*	-25.3
Cc1ccccc1OCC(=O)N(Cc1ccco1)c1c(N)n(Cc2ccccc2)c(=O)[nH]c1=O	-6.5%	-2.5%	3.5%	-18.4%	·
O=C(Nc1cccc(S(=O)(=O)NC2=NCCCCC2)c1)c1cc(-c2ccco2)nc2ccccc12	15.5%	13.0%	5.1%	50.1µM*	-1.2
Cc1ccc(S(=O)(=O)c2nc(-c3ccc(F)cc3)oc2N2CCN(c3ccccc3)CC2)cc1	·	-2.2%	0.0%	8.9%	·
CCS(=O)(=O)c1ncc(Cl)c(C(=O)Nc2ccc(C)cc2)n1	-3.0%	7.8%	-5.5%	?	0.2
O=C(O)c1cc(=O)c2cc(Cl)ccc2[nH]1	·	·	·	·	6.7
Cc1ccc(NC(=S)Nc2cccc3cnccc23)c(C)c1	20.3%	3.7%[57.1 µM]	2.8%	2.3%[57.1 µM]	-36.3*
O=C(Nc1ccc(OC(F)F)cc1)c1nc(S(=O)(=O)Cc2ccccc2F)ncc1Cl	·	1.2%	·	3.55µM*	·
CC(C)(C)CC(C)(C)N=C1Nc2ccc([N+](=O)[O-])cc2N[C@]12C[C@H]1CCCC(=O)N3CC[C@@H](C2)[C@@H]13	·	-12.8%	·	-10.0%	·
CC1=CC(=O)c2ccccc2C1=O	-2.0%	-1.2%	1.1%	-3.4%	-32.6*!
CCc1ccc(NC(=S)Nc2cccc3cnccc23)cc1	-0.9%	5.3%[57.1 µM]	13.8%	-20.0%[57.1 µM]	-49.2*
C[C@H]1COC(=O)O1	·	·	·	·	-2.9
Cc1sc(N)nc1-c1cccc([N+](=O)[O-])c1	·	-3.0%	·	9.0%	·
COc1ccccc1-n1c(SCC(=O)NC(C)(C)C)nnc1-c1ccco1	2.7%	5.8%	4.4%	8.91µM*	0.1
COc1ccc(C2=CC(=O)C=CC2=O)cc1	-14.8%	·	·	·	-36.0*
CCn1c(=N)c(S(=O)(=O)c2ccccc2)cc2c(=O)n3ccccc3nc21	-4.4%	63.5%[57.1 µM]	-0.1%	46.0%[57.1 µM]	-1.9
Cc1[nH]c2c(C)cccc2c1CCNC(=O)c1ccc2c(c1[N+](=O)[O-])C(=O)c1ccccc1C2=O	-12.9%	-3.7%	7.5%	-5.0%	-31.3*
c1csc(-c2nc3c4ccccc4c4ccccc4c3[nH]2)c1	-15.9%	50.2%[57.1 µM]	11.4%	6.6%[57.1 µM]	-9.3
C[N+](C)(C)c1ccc(/C=C2\C=Cc3ccccc32)cc1	·	11.5%[0.0914 µM]	·	-19.1%	·
SMILES	Eya2 inh	TrxR1 substrate	mIDH1 inhibitor	TrxR1 inh	Coupling enz
Cc1nnnn1/C(=C\c1ccccc1)C(=O)OCC(=O)NC(C)(C)C	1.4%	-3.1%	2.4%	50.1µM*	4.1
Nc1ncnc2c1nc(Br)n2C1OC2COP(=O)(O)O[C@@H]2C1O (some centres undefined)	2.5%	-0.1%[57.1 µM]	·	-3.2%[57.1 µM]	·
CCCOc1ccc(C2C(C(=O)/C=C/c3ccco3)=C(O)C(=O)N2CCN2CCOCC2)cc1OC (centres undefined)	1.3%	-3.7%[57.1 µM]	-1.2%	?	-38.2*
Cc1cccc(NC(=O)c2ccc(F)c(S(=O)(=O)NCc3ccco3)c2)c1	-2.4%	-7.7%	0.0%	79.4µM*	·
O=C(O)CC/C(=N\Nc1ccc(S(=O)(=O)N2CCOCC2)cc1[N+](=O)[O-])c1cccs1	4.5%	79.4µM*	-6.4%	?	10.3
COC(=O)N1C(/C=C/c2ccc3c(c2)OCO3)=Cc2ccccc2C1CC(C)=O (centres undefined)	·	·	·	·	-4.3
O=C(CCl)N(C/C=C/c1ccccc1)c1ccc2c(c1)OCCO2	-3.4%	1.5%[57.1 µM]	-7.1%	7.94µM*	-16.6
CCOc1ccc2[nH]c(=O)c(C(c3nnnn3Cc3ccco3)N3CCN(C)CC3)cc2c1 (centres undefined)	-23.4%	22.4%[57.1 µM]	7.0%	4.4%[57.1 µM]	-67.3*
Cc1nc(-c2ccccc2)sc1-c1n[nH]c(=S)n1C	-2.1%	-2.7%	6.8%	-21.7%	3.1
COn1c2c(c3c4no[n+]([O-])c4ccc31)CCCC2	-1.9%	-1.0%	-4.3%	9.7%	-0.4
Cc1cc(N)cc(C)c1-c1c(Br)cc(N)cc1Br	·	-6.9%	-1.1%	-5.3%	·
COc1cc2nc(N3CCOCC3)nc(NC(C)C)c2cc1OC	·	102.6%	·	-36.0%	·
CS[C@@H]1SC[C@H]2C(=O)N(C)C(C(C)C)C(=O)OC[C@@H](NC(=O)c3cnc4ccccc4n3)C(=O)N[C@@H](C)C(=O)N(C)[C@H]1C(=O)N(C)C(C(C)C)C(=O)OC[C@@H](NC(=O)c1cnc3ccccc3n1)C(=O)N[C@@H](C)C(=O)N2C (some centres undefined)	·	·	·	·	1.0
Cc1ccc2cc(C3C(C#N)=C(N)Oc4c3ccc3cccnc43)c(=O)[nH]c2c1 (centres undefined)	12.7%	-0.1%[57.1 µM]	2.0%	12.6µM*	-39.1*
N#Cc1c(N)sc(=S)c2c1CCN(Cc1ccccc1)C2	8.1%	·	·	·	-59.0*
CN(C)c1ccc(Cn2ccc3ccccc32)cc1	·	-6.6%	·	5.1%	·
CC1CCN(C(=O)COC(=O)/C=C/c2ccc(Br)o2)CC1	-2.8%	-2.9%	1.4%	25.1µM*	·
O=C1CCC[C@@H]2CC(N(Cc3cc4ccccc4s3)c3ccccc3)C[C@@H]3CCN1[C@H]23 (some centres undefined)	·	5.3%	·	20.3%	·
Cc1nc(Sc2nnnn2C2CC2)c2c(-c3ccccc3)csc2n1	·	3.5%	·	-6.2%	·
CC1=C(C(=O)OCc2ccccc2)N2C(=O)[C@@H](NC(=O)OCc3ccccc3)[C@H]2SC1	·	3.1%	·	2.5%	·
COc1ccc2[nH]c(=O)c(CN(Cc3ccc(C)cc3)Cc3nnnn3CC3CCCO3)cc2c1 (centres undefined)	-13.2%	8.8%	12.5%	-10.4%	-47.2*
Cc1cccc2cc(C(c3nnnn3CC3CCCO3)N3CCCc4ccccc43)c(=O)[nH]c12 (centres undefined)	-0.5%	5.7%[57.1 µM]	5.1%	11.0%[57.1 µM]	-0.8
COC(=O)c1ccccc1NC(=O)CN(CCc1ccccc1)S(C)(=O)=O	·	5.2%	24.3%	7.1%	-6.7
O=C(C[n+]1ccccc1Cl)c1ccc(O)c(O)c1	·	-21.1%	·	-20.1%	·

Bioassay records (PubChem BioAssay)
